Bioassay records deposited in PubChem by several laboratories.
HSF1 inhib – HSF1 inhibitors in luciferase reporter cells, primary screen, cell-based, NIH3T3, luminescence. activity change, negative = inhibition, % at 7.5 µM (by protocol). NIH3T3-HGL HSE-luciferase, MG132-induced, luminescence 8 h; stronger effect = lower value. hit rate 0.77% among 300,000. AID 2098, 2009;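 active = more than half of replicate wells show activity change below -50%, luminescence cut by over half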;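 note: luciferase reports HSF-1 transcriptional activity via heat shock element; 0% = median of DMSO wells and -100% = zero luminescence signal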
FXN GAA850 act – FXN promoter activators, primary screen, cell-based, luciferase luminescence, HEK293 lucGAA850. activation, % at 6 µM. HEK293 lucGAA850 FXN promoter luciferase reporter, 24 h; percent of 10 µM SAHA response. AID 540364, 2011. hit rate 0.56% among 360,000;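 active = activation above the average of all compounds screened plus 3 SD, cutoff fixed separately per campaign, cut at about 7.5% in these data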;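 note: 0% = DMSO wells and 100% = 10 µM SAHA wells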
HSP90 refold inh – HSP90 inhibitors, primary screen, cell lysate, luminescence; Heat shock protein HSP 90 (rabbit reticulocyte lysate; luciferase refolding); Rabbit reticulocyte lysate, luciferase refolding luminescence, 3 h; inhibition, % at 5.6 µM; hit rate 0.91% among 290,000; AID 1789, 2009;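 active = inhibition above the screen-wide mean plus 3 SD, computed separately per campaign, cut at about 16% in these data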;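 note: 0% = DMSO wells and 100% = 60 µM geldanamycin wells; inhibitors lower the luminescence because luciferase stays unfolded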
HSF1 activator – HSF-1 activators, primary screen, NIH3T3-HGL cells, MG132 stress, luminescence, single point. hit rate 1.7% among 300,000. NIH3T3-HGL HSF-1 luciferase reporter, 8 h; 100% = twice DMSO control signal. AID 504408, 2011. activation, % at 9 µM;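 active = mean replicate activation of at least 50% with a set share of replicates each reaching 50%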;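 note: 0% = median of the neutral control wells and 100% = twice that signal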
NR0B1 inh – DAX1 (NR0B1) inhibitors, primary screen, cell-based, HEK293, Gal4-DAX1, luciferase luminescence; hit rate 0.99% among 340,000; Nuclear receptor subfamily 0 group B member 1 (Homo sapiens), P51843; inhibition, % at 6.75 µM; HEK293 Gal4-DAX1 luciferase reporter; AID 504766, 2011;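 active = inhibition above the mean over all tested compounds plus 3 SD, cut at about 4.2% in these data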;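 note: 0% = DAX1-transfected cells with DMSO and 100% = empty-vector control cells with DMSO; inhibition shows as a rise in luminescence from relieved DAX1 repression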
AHR activator – AHR activators, primary screen, cell-based, luminescence, luciferase reporter, human; Aryl hydrocarbon receptor (Homo sapiens), P35869; hit rate 2.5% among 320,000; activation, % at 5 µM; AHR-responsive luciferase reporter cells; in the data active = activation above about 47%;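 note: 0% = vehicle wells and 100% = reference agonist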
Target sequence (P35869 whole entry, looked up): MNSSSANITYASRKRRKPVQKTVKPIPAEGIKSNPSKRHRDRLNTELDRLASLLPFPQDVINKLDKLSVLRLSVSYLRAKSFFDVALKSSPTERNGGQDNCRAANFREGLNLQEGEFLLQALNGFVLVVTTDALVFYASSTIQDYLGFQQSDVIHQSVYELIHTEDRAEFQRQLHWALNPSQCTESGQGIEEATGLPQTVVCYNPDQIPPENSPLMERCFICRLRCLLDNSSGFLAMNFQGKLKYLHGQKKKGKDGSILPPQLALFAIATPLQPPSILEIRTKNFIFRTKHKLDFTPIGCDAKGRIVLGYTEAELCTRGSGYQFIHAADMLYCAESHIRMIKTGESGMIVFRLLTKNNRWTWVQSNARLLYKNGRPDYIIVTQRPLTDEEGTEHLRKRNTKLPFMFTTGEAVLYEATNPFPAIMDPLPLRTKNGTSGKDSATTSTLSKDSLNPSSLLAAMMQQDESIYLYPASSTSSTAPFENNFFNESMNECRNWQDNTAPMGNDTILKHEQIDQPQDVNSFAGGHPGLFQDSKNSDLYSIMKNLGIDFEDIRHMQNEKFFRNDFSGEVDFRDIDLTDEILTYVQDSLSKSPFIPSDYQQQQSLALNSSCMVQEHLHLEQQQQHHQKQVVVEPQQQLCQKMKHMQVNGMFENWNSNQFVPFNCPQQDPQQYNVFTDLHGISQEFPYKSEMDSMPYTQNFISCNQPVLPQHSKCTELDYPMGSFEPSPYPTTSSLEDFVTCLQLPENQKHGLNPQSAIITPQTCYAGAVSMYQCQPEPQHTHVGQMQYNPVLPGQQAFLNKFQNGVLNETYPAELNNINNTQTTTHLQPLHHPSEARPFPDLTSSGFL
Starred values were filed as active, the others as inactive; . = no result given. A selection: hits, their analogues and other compounds. The true share with any hit is near 5.9%.

SMILES	HSF1 inhib	FXN GAA850 act	HSP90 refold inh	HSF1 activator	NR0B1 inh	AHR activator
O=c1cccccc1NN=C1CCCCC1	7	3	0	7	5.8*	8
Cc1ccc(CSC2=Nc3ccccc3C3=NC(=O)CN23)cc1	40	3	-3	41	1	12
CCCCN(C)C(=S)Nc1ccc2nc(N3CCN(CC)CC3)cc(C)c2c1	-64*	-1	9	-71	0	1
COc1ccc(-c2cn3c(C)c(C(=O)NC(C)C)sc3n2)cc1	4	2	1	-18	1	-1
CCOC(=O)C1=C(COC(=O)[C@H](C)NS(=O)(=O)c2ccc(NC(C)=O)cc2)NC(=O)NC1C (stereo partly specified)	.	0	.	.	0	-1
CCN1CCn2c3c(c4cc(Br)ccc42)CCCC31 (stereo unspecified)	9	1	-4	5	1	49*
CC(NC(=O)c1cc(S(=O)(=O)N2CCOCC2)ccc1F)c1ccc(-n2ccnc2)cc1 (stereo unspecified)	.	-1	.	.	0	9
O=C(Cn1c(=O)[nH]c2ccsc2c1=O)NC1CCCCCC1	-1	-3	0	2	7.3*	1
COc1cc(C(=O)Nc2ccc3ccccc3c2)cc(OC)c1OC	20	.	-3	35	.	.
Cc1cc(C)c(CN2CCC(n3nccc3NC(=O)CCOc3ccccc3)CC2)cc1C	7	-4	-4	3	0	-2
Cc1csc(NC(=O)c2ccccc2)n1	21	4	3	34	4	3
CN(C)Cc1c(C(=O)Nc2ccccc2)[nH]c2ccccc12	17	3	.	30	1	72*
COC(C(=O)NNC(=O)Cc1ccc(Cl)cc1)c1ccccc1 (stereo unspecified)	9	-1	3	0	4.3*	-1
Cc1ccccc1S(=O)(=O)Cc1ccc(C(=O)NCCCN2CCCC(C)C2)o1 (stereo unspecified)	1	-1	2	-17	0	1
O=C(C1CCN(S(=O)(=O)c2ccc(Cl)c(C(F)(F)F)c2)CC1)N1CCC1	.	1	.	.	0	3
C#CCOc1ccc(/C=C2/C(=O)ON=C2C)cc1Cl	-1	1	-3	-1	0	4
OCC1(CCOc2ccccc2)CCN(Cc2ccc3c(c2)OCCO3)CC1	6	0	2	5	4.8*	7
Cc1ccc(NC(=O)N2CCC(c3ccccc3)C2)cc1C (stereo unspecified)	38	6	4	62*	5.8*	4
O=C(/C=C/c1cccc(Cl)c1)Nc1ncccn1	1	1	0	28	1	64*
O=C(NC12CC3CC(CC(C3)C1)C2)c1ccc(-c2ccc(Cl)cc2)o1	4	3	9	9	3	12
Cn1c(-c2cc3ccc(OC(=O)C(C)(C)C)cc3oc2=O)nc2ccccc21	14	7	-3	58*	1	6
COc1ccc(/C=C(\C#N)c2nc3ccccc3[nH]2)cc1O	60	5	-3	85*	4	.
CN(CC(=O)Nc1ccccc1Br)C(=O)c1cccnc1Nc1cccc(C(F)(F)F)c1	6	2	2	30	1	26
CCc1cc2c(=O)c(-c3cscn3)coc2cc1O	18	0	-3	20	0	74*
COc1ccc2c(OC)cc(-c3ccccc3)nc2c1	-8	-1	-1	-17	-1	70*
SMILES	HSF1 inhib	FXN GAA850 act	HSP90 refold inh	HSF1 activator	NR0B1 inh	AHR activator
Cc1ccc(-c2csc(NC(=O)C3=COCCO3)n2)cc1	22	5	0	34	1	17
N/C(=C\C(=O)c1cc(Cl)ccc1O)C(Cl)(Cl)Cl	128	-1	6	209*	0	8
O=C(Oc1ccc(NC2=NS(=O)(=O)c3ccccc32)cc1)c1cccnc1	16	-1	4	52*	-1	0
O=C1/C(=C\Nc2ccc(Cl)cc2)CCN1c1ncccn1	-3	4	1	2	2	52*
CCOC(=O)c1[nH]c2ccccc2c1NC(C)=O	-5	0	.	3	1	33
Fc1ccccc1CSc1nc2ccccc2[nH]1	33	4	5	71*	0	2
Cc1ccc(C(=O)C2C(=O)C3CCC2C3)cc1 (stereo unspecified)	.	-3	.	.	.	.
COc1cc(NS(=O)(=O)c2ccc(NC(=S)NC(=O)/C=C/c3ccc(OC)c(OC)c3)cc2)ncn1	-55*	1	0	-65	-1	1
CCOC(=O)c1cccc(NC(=O)c2cc(C)nn2-c2ccccc2)c1	16	0	-2	12	-1	1
CCNC(=S)N/N=C(\C)c1cc2ccccc2o1	11	5	-2	12	1	36
O=C(Nc1ccc(F)c([N+](=O)[O-])c1)C(=O)c1c(O)[nH]c2ccccc12	-2	0	-2	-7	4	12
O=C(O)CC/C(=N\Nc1ccc(Cl)cc1)c1cccs1	4	1	2	17	-1	61*
Cc1nnc(SCC(=O)N2c3ccccc3CC2C)s1 (stereo unspecified)	8	1	1	14	-1	4
COc1ccc(N2CCN(CCCn3cnc4c(SC)ncnc43)CC2)cc1	.	-1	.	.	0	.
Nc1cc([N+](=O)[O-])ccc1N1C(=O)CCCC1=O	-3	0	-1	14	3	2
C/C(=N\NC(=O)c1ccccn1)c1ccc(Cl)cc1	24	5	12	34	.	-1
Cc1cc(C)cc(N(CC(=O)NCc2ccc(F)cc2)C(=O)CCC(=O)Nc2ccccn2)c1	4	1	1	0	-1	0
COc1ccc(C=O)cc1CN1CCCN(Cc2ccc(Cl)cc2)S1(=O)=O	-80*	-1	-5	-84	0	2
Cc1ccc(/C=N/NC(=O)c2cc3c(ccc4ccccc43)o2)o1	-8	3	3	-4	-1	.
COc1cc(/C=N\Nc2nc3ccccc3[nH]2)cc(OC)c1OC	346	-5	2	437*	-2	50*
O=C(COc1ccc(F)cc1)N/N=C/c1cccc2cccnc12	-4	-1	1	-6	0	11
COc1cc(/C=C(\C#N)c2nc3ccc(C)cc3[nH]2)c([N+](=O)[O-])cc1OC	21	2	3	64*	-1	66*
